Results reported in PubChem BioAssay AID1159580 (chemical genetic matrix, 2015).
The campaign covered roughly 5,500 compounds. About 2,000 (36%) were called active. Not shown: some 18% with an inconclusive outcome. The list shows a part of the results. Unmarked numbers belong to inactive results. Cut-off read from the data, not from the text of the source: active = normalized growth mostly below about 0.91 (no sharp cut-off); inconclusive = no clear call, values can overlap the other calls; inactive = mostly above about 0.92.

Experiment: chemical genetic growth profiling, strain panel (AID 1159580);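 note: tested at 20 µM; growth read once vehicle control cultures reached saturation at 30 °C; 1 = growth at the plate median or of vehicle wells; lower values mean less growth of the strain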
Details: S. cerevisiae deletion strains, growth OD

SMILES: N#Cc1nn(-c2c(Cl)cc(C(F)(F)F)cc2Cl)c(N)c1S(=O)C(F)(F)F (stereo not drawn)
- normalized growth (locus YAL021C, strain ccr4, hits give low values): 0.995
- normalized growth (locus YAL026C, strain drs2, hits give low values): 0.947
- normalized growth (locus YAL030W, strain snc1, hits give low values): 0.986
- normalized growth (locus YBL061C, strain skt5, hits give low values): 0.99
- normalized growth (locus YBR009C, strain hhf1, hits give low values): 0.895 (active)
- normalized growth (locus YBR023C, strain chs3, hits give low values): 1
- normalized growth (locus YBR171W, strain sec66, hits give low values): 0.961
- normalized growth (locus YBR231C, strain swc5, hits give low values): 1.01
- normalized growth (locus YBR279W, strain paf1, hits give low values): 1
- normalized growth (locus YCL011C, strain gbp2, hits give low values): 0.951
- normalized growth (locus YCL016C, strain dcc1, hits give low values): 1.04
- normalized growth (locus YCL069W, strain vba3, hits give low values): 0.998
- normalized growth (locus YCR088W, strain abp1, hits give low values): 0.993
- normalized growth (locus YDL005C, strain med2, hits give low values): 0.987
- normalized growth (locus YDL040C, strain nat1, hits give low values): 0.982
- normalized growth (locus YDR001C, strain nth1, hits give low values): 0.992
- normalized growth (locus YDR069C, strain doa4, hits give low values): 0.965
- normalized growth (locus YDR137W, strain rgp1, hits give low values): 0.576 (active)
- normalized growth (locus YDR159W, strain sac3, hits give low values): 0.888
- normalized growth (locus YDR195W, strain ref2): 1.15 [resistant] (active)
- normalized growth (locus YDR297W, strain sur2, hits give low values): 0.961
- normalized growth (locus YDR334W, strain swr1, hits give low values): 0.962
- normalized growth (locus YDR335W, strain msn5, hits give low values): 1.01
- normalized growth (locus YDR392W, strain spt3, hits give low values): 0.785
- normalized growth (locus YEL003W, strain gim4, hits give low values): 0.936
- normalized growth (locus YEL037C, strain rad23, hits give low values): 0.986
- normalized growth (locus YEL061C, strain CIN8 (second series), hits give low values): 0.973
- normalized growth (locus YER015W, strain faa2, hits give low values): 0.955
- normalized growth (locus YER016W, strain bim1, hits give low values): 1.01
- normalized growth (locus YER111C, strain swi4, hits give low values): 1.01
- normalized growth (locus YER155C, strain BEM2 (second series), hits give low values): 1.02
- normalized growth (locus YFR010W, strain ubp6, hits give low values): 0.939
- normalized growth (locus YGL167C, strain pmr1, hits give low values): 0.966
- normalized growth (locus YGL173C, strain kem1, hits give low values): 0.979
- normalized growth (locus YGL227W, strain vid30, hits give low values): 0.99
- normalized growth (locus YGL240W, strain doc1, hits give low values): 0.959
- normalized growth (locus YGL253W, strain hxk2, hits give low values): 0.929
- normalized growth (locus YHR013C, strain ard1, hits give low values): 1.01
- normalized growth (locus YHR027C, strain rpn1, hits give low values): 0.968
- normalized growth (locus YHR030C, strain SLT2, hits give low values): 1.01
- normalized growth (locus YHR079C, strain IRE1, hits give low values): 1.02
- normalized growth (locus YHR142W, strain chs7, hits give low values): 0.956
- normalized growth (locus YJL092W, strain hpr5, hits give low values): 0.992
- normalized growth (locus YJL095W, strain BCK1 (second series), hits give low values): 0.983
- normalized growth (locus YJL095W, strain BCK1, hits give low values): 0.991
- normalized growth (locus YJL115W, strain asf1, hits give low values): 0.99
- normalized growth (locus YJL129C, strain trk1, hits give low values): 1.01
- normalized growth (locus YJL154C, strain vps35, hits give low values): 0.978
- normalized growth (locus YJL164C, strain tpk1, hits give low values): 0.926
- normalized growth (locus YJL166W, strain qcr8, hits give low values): 0.94
- normalized growth (locus YJR066W, strain TOR1, hits give low values): 0.962
- normalized growth (locus YKL160W, strain elf1, hits give low values): 1.03
- normalized growth (locus YKR026C, strain gcn3, hits give low values): 0.98
- normalized growth (locus YKR091W, strain srl3, hits give low values): 0.989
- normalized growth (locus YLL001W, strain dnm1, hits give low values): 0.918
- normalized growth (locus YLL026W, hits give low values): 0.984
- normalized growth (locus YLL041C, strain sdh2, hits give low values): 0.996
- normalized growth (locus YLR027C, strain aat2, hits give low values): 0.955
- normalized growth (locus YLR113W, strain HOG1, hits give low values): 0.964
- normalized growth (locus YLR221C, strain rsa3, hits give low values): 0.89 (active)
- normalized growth (locus YLR258W, strain gsy2, hits give low values): 1.01
- normalized growth (locus YLR262C, strain YPT6 (second series), hits give low values): 0.521 (active)
- normalized growth (locus YLR320W, strain mms22, hits give low values): 0.907
- normalized growth (locus YLR342W, strain FKS1, hits give low values): 0.889 (active)
- normalized growth (locus YLR357W, strain rsc2, hits give low values): 0.979
- normalized growth (locus YLR370C, strain arc18, hits give low values): 1.01
- normalized growth (locus YLR384C, strain iki3, hits give low values): 1.01
- normalized growth (locus YML120C, strain ndi1, hits give low values): 0.909 (active)
- normalized growth (locus YMR058W, strain fet3, hits give low values): 0.952
- normalized growth (locus YMR125W, strain sto1, hits give low values): 1.03
- normalized growth (locus YMR129W, hits give low values): 1.01
- normalized growth (locus YMR205C, strain PFK2, hits give low values): 0.981
- normalized growth (locus YMR231W, strain pep5, hits give low values): 0.998
- normalized growth (locus YNL071W, strain lat1, hits give low values): 0.978
- normalized growth (locus YNL183C, strain NPR1, hits give low values): 0.951
- normalized growth (locus YNL209W, strain ssb2, hits give low values): 0.995
- normalized growth (locus YNL248C, strain rpa49, hits give low values): 1.01
- normalized growth (locus YNL322C, strain KRE1 (second series), hits give low values): 1
- normalized growth (locus YNR049C, strain mso1, hits give low values): 1
- normalized growth (locus YOR001W, strain rrp6, hits give low values): 0.901
- normalized growth (locus YOR070C, strain gyp1, hits give low values): 1
- normalized growth (locus YOR080W, strain dia2, hits give low values): 0.991
- normalized growth (locus YOR083W, strain WHI5, hits give low values): 0.941
- normalized growth (locus YOR106W, strain vam3, hits give low values): 0.981
- normalized growth (locus YOR231W, strain MKK1, hits give low values): 1
- normalized growth (locus YOR265W, strain rbl2, hits give low values): 0.967
- normalized growth (locus YOR270C, strain vph1, hits give low values): 0.794
- normalized growth (locus YOR290C, strain snf2, hits give low values): 1.02
- normalized growth (locus YPL051W, strain arl3, hits give low values): 1.04
- normalized growth (locus YPL078C, strain atp4, hits give low values): 0.99
- normalized growth (locus YPL106C, strain sse1, hits give low values): 1.15
- normalized growth (locus YPL240C, strain hsp82, hits give low values): 0.996
- normalized growth (locus YPL256C, strain CLN2, hits give low values): 1.04
